In PubChem BioAssay (NCI):
This is part of a sample that, as a whole, favours compounds with a hit. Of some 79,000 tested, about 15% had one in any assay. Values without a mark were called inactive. Active and inactive are the calls of the source. Rule as the data show it: active = growth inhibition above about 70%; inactive = the rest.

How the values were obtained:
[1] = NCI Yeast Anticancer Drug Screen. Data for the rad50 strain (AID 155);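 also: 0% = growth of vehicle-only cultures of the same strain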; conditions: S. cerevisiae rad50 strain growth inhibition, active compounds read high
In short: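 Readout: growth inhibition relative to vehicle-treated cultures. Compound exposure was carried out in a genetically defined yeast strain deficient in DNA damage repair.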

[2] = NCI Yeast Anticancer Drug Screen. Data for the mec2-1 strain (AID 157); conditions: S. cerevisiae mec2-1 strain, active compounds read high
In short: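 Test agents were screened against the mec2-1 yeast strain, with defined DNA repair or cell cycle alteration. Growth was scored as inhibition against vehicle-only controls.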

[3] = NCI Yeast Anticancer Drug Screen. Data for the sgs1 mgt1 strain (AID 161);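 also: 0% = growth of cultures given vehicle only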; conditions: S. cerevisiae sgs1 mgt1 strain, active compounds read high
In short: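 Test agents were incubated with a DNA-repair-mutant yeast strain. Growth was then read and compared against vehicle-treated controls.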

[4] = NCI Yeast Anticancer Drug Screen. Data for the cln2 rad14 strain (AID 165);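 also: 0% = growth equal to vehicle treated cultures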; conditions: S. cerevisiae cln2 rad14 strain, active compounds read high
In short: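 Growth of compound-exposed yeast (cln2 rad14 genotype) measured and expressed as inhibition relative to vehicle.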

[5] = NCI Yeast Anticancer Drug Screen. Data for the bub3 strain (AID 167); conditions: S. cerevisiae bub3 mutant strain, active compounds read high
In short: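 Readout: yeast growth inhibition, expressed relative to vehicle-only wells. The test organism is a mutant strain from a panel with lesions in DNA repair or checkpoint genes.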

[6] = NCI Yeast Anticancer Drug Screen. Data for the mlh1 rad18 strain (AID 175); conditions: S. cerevisiae mlh1 rad18 strain growth inhibition, active compounds read high
In short: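 In this whole-cell yeast screen, a strain with altered DNA damage repair is challenged with compound, and its growth is measured against matched vehicle-treated controls.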

[7] = at 5.0 µM (retest, dose inferred, filed as 0.5)
[8] = at 50.0 µM (retest, dose inferred, filed as 5.0)

Structure (SMILES)	growth inhibition [1, 7]	growth inhibition [1, 8]	growth inhibition ([1]; at 50.0 µM)	growth inhibition [2, 7]	growth inhibition [2, 8]	growth inhibition ([2]; at 50.0 µM)	growth inhibition [3, 7]	growth inhibition [3, 8]	growth inhibition ([3]; at 50.0 µM)	growth inhibition [4, 7]	growth inhibition [4, 8]	growth inhibition ([4]; at 50.0 µM)	growth inhibition [5, 7]	growth inhibition [5, 8]	growth inhibition ([5]; at 50.0 µM)	growth inhibition [6, 7]	growth inhibition [6, 8]	growth inhibition ([6]; at 50.0 µM)
COc1cc2c[n+](C)c3c4cc(OC)c(OCc5ccccc5)cc4c(OCc4ccccc4)cc3c2cc1OC	33%	96% (active)	59.4%	14%	93% (active)	53.7%	0%	94% (active)	51.1%	5%	91% (active)	96.6% (active)	16%	95% (active)	93.5% (active)	18%	95% (active)	65.8%
NNC(=O)N/N=C(\CC1(O)C(=O)Nc2c(Cl)ccc(Cl)c21)c1ccc(F)cc1 (stereo not given)	79% (active)	91% (active)	56.4%	50%	80% (active)	39.5%	72% (active)	85% (active)	37.4%	64%	74% (active)	2.75%	70% (active)	80% (active)	21.9%	57%	73% (active)	50.3%
Cc1c(C)c(C[P+](CCP(c2ccccc2)c2ccccc2)(c2ccccc2)c2ccccc2)c(C)c(C)c1C[P+](CCP(c1ccccc1)c1ccccc1)(c1ccccc1)c1ccccc1	18%	36%	29.8%	11%	13%	16.5%	7%	41%	59.5%	-14%	2%	-1.3%	14%	21%	-5.8%	13%	33%	35.2%
Oc1ccc(C2CCCCC2)cc1	1%	59%	85.5% (active)	-4%	51%	79.5% (active)	-10%	54%	95.3% (active)	-4%	37%	5.7%	-4%	62%	48.6%	0%	40%	93.8% (active)
c1ccc2nc(C[n+]3cccc4ccccc43)ccc2c1	86% (active)	99% (active)	97.5% (active)	73% (active)	99% (active)	97.8% (active)	70% (active)	97% (active)	58.4%	72% (active)	99% (active)	80% (active)	64%	98% (active)	97.9% (active)	73% (active)	98% (active)	97.1% (active)
O=C(O)Cc1cc(I)c(Oc2ccc(O)c(I)c2)c(I)c1	-6%	92% (active)	89.8% (active)	0%	98% (active)	92.2% (active)	7%	93% (active)	91% (active)	29%	97% (active)	89.3% (active)	22%	98% (active)	91.7% (active)	20%	97% (active)	89.7% (active)
Ic1[nH]c(I)c(I)c1I	13%	97% (active)	95.2% (active)	16%	98% (active)	95% (active)	10%	95% (active)	97% (active)	-2%	96% (active)	94.3% (active)	14%	98% (active)	96.7% (active)	11%	95% (active)	92.7% (active)
CC(=O)CCC(Br)(CCC(Br)(CCC(C)=O)[N+](=O)[O-])[N+](=O)[O-] (stereo not given)	0%	13%	95.2% (active)	8%	14%	90.5% (active)	-5%	33%	81.8% (active)	15%	29%	91.5% (active)	11%	28%	79% (active)	12%	22%	98.3% (active)
Clc1cc2ccccc2c2ccccc12	0%	62%	84.6% (active)	-3%	21%	10.8%	-3%	32%	75.2% (active)	-3%	6%	-51.7%	-2%	64%	77.3% (active)	-1%	84% (active)	93.2% (active)
CCCCNc1ncc(OCC)c(NCCCC)n1	1%	-1%	73.5% (active)	4%	-44%	88.9% (active)	0%	4%	92.5% (active)	-2%	4%	42.6%	39%	23%	94.9% (active)	0%	1%	77.7% (active)
CCCCCCc1ccc(O)cc1O	5%	98% (active)	99.5% (active)	-3%	100% (active)	99.8% (active)	-1%	100% (active)	99.5% (active)	-4%	99% (active)	99.5% (active)	-1%	99% (active)	99.5% (active)	-1%	99% (active)	36%
Cc1nc(N)nc(-c2ccccc2)c1N=Nc1ccc(Cl)cc1	-2%	61%	54.9%	17%	73% (active)	29.1%	1%	74% (active)	23.9%	-7%	56%	51.3%	-1%	86% (active)	88.2% (active)	-13%	89% (active)	81.7% (active)
Clc1nc(Cl)c(Cl)c(-c2ccccc2)n1	35%	75% (active)	90.3% (active)	29%	70% (active)	92.7% (active)	18%	77% (active)	89% (active)	17%	73% (active)	84.8% (active)	12%	86% (active)	85% (active)	55%	77% (active)	87.3% (active)
C=CCNC(=S)N/N=C/c1nccc(-c2ccccc2)c1C	37%	96% (active)	73.3% (active)	29%	97% (active)	81.6% (active)	46%	96% (active)	82% (active)	38%	94% (active)	84.7% (active)	54%	95% (active)	84.5% (active)	24%	93% (active)	78.5% (active)
CCCC(=O)Oc1c(Br)cc(Br)cc1Br	-1%	17%	21.6%	-4%	7%	21.3%	-4%	7%	19.1%	-6%	-19%	44.9%	1%	19%	45.5%	-1%	12%	20.6%
CC/S(=N\S(=O)(=O)c1ccc(C)cc1)c1cccc[n+]1[O-] (stereo not given)	83% (active)	97% (active)	96.1% (active)	82% (active)	99% (active)	96.7% (active)	79% (active)	98% (active)	98% (active)	51%	98% (active)	91.2% (active)	85% (active)	98% (active)	96.3% (active)	87% (active)	98% (active)	95.4% (active)
O=[N+]([O-])/C(=C\c1cccs1)c1ccccc1	90% (active)	98% (active)	99.2% (active)	92% (active)	99% (active)	99.7% (active)	83% (active)	99% (active)	99.5% (active)	75% (active)	99% (active)	99.1% (active)	90% (active)	99% (active)	99.5% (active)	96% (active)	99% (active)	99.3% (active)
O=C(O)COc1c(Cl)c(Cl)c(Cl)c(Cl)c1Cl.[Cu+2]	28%	98% (active)	88% (active)	20%	99% (active)	93.7% (active)	42%	99% (active)	92.7% (active)	7%	99% (active)	86% (active)	9%	99% (active)	89.2% (active)	22%	99% (active)	86.3% (active)
CCN(CC)CCOc1ccc(C(O)(Cc2ccc(Cl)cc2)c2ccccc2)cc1 (stereo not given)	39%	90% (active)	90.9% (active)	35%	87% (active)	83.8% (active)	58%	95% (active)	97.5% (active)	56%	93% (active)	98.3% (active)	57%	89% (active)	81.2% (active)	51%	89% (active)	97.2% (active)
O=[N+]([O-])c1ccc2nc(Nc3ccccc3)c(Nc3ccccc3)nc2c1	-18%	91% (active)	74.1% (active)	1%	95% (active)	77.8% (active)	-1%	93% (active)	63.9%	24%	93% (active)	70.5% (active)	15%	93% (active)	72.2% (active)	-6%	93% (active)	73% (active)
